Assay outcomes deposited in PubChem BioAssay by National Center for Advancing Translational Sciences (NCATS).
The list is not random: actives were taken first. Their share in the collection is about 7.5%.
SMN2 splice enh = SMN2 splice variant enhancement; HEK293 SMN2-luciferase splicing reporter, luminescence, 30-36 h; Potency, µM (series often up to 46.1 µM), for the others: at the highest dose activity change, positive = activation, hits mostly activators; 2.8% of 210,000 active; AID 1458; further: % of control where 0% means no effect; nearly all actives have a fitted effect of over 55% in size
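qHTS luciferase splicing reporter: luminescence rises when SMN2 exon 7 is included in transfected HEK293 cells. Compound exposure lasted 30-36 h at 37C, with 4.5 mM final sodium butyrate as control, followed by a ONE-Glo read.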
FLuc modulator = inhibits or activates purified firefly luciferase, miR-21 counter-screen. purified FLuc, Km substrates, luminescence inhibition. 6.9% of 360,000 active. P08659. AID 588342. Potency, µM (series often up to 57.5 µM), inactives show top-dose activity change, negative = inhibition, usual class: inhibitors;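 further: plate controls were vehicle for no effect and reference inhibitor for full effect; nearly all actives have a fitted effect of over 55% in size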
Target sequence (P08659 whole entry, looked up): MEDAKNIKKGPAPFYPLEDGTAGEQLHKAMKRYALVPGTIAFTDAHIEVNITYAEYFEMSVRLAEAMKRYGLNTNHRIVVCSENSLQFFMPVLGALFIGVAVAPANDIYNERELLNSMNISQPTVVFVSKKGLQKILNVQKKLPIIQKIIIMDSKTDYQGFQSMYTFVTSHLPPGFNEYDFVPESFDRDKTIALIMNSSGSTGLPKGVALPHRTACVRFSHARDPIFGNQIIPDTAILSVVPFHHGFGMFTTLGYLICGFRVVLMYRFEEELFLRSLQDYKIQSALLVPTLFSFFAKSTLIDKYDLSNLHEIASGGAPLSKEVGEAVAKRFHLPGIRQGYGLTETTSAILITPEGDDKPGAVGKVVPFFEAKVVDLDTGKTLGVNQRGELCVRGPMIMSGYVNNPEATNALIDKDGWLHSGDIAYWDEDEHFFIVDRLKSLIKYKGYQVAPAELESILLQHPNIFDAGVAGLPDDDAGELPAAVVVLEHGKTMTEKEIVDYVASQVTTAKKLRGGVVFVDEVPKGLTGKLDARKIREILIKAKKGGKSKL
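Purified P. pyralis luciferase (10nM final) with 10uM D-luciferin and 10uM ATP (Km levels) in 50mM Tris acetate pH 7.5, 10mM Mg acetate, 0.01% Tween-20, 0.05% BSA; qHTS 6-point titration, ~60 µM downward; luminescence read.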
ELG1 genotoxic = inducers of genotoxicity in HEK293T ELG1-luciferase cells; AID 504466; HEK293T ELG1-luciferase reporter, luminescence, 16 h; 1.3% of 330,000 active; Potency, µM (highest dose often 46 µM), for the others: at the top dose activity change, positive = activation, most hits filed as activators; further: % of control where 0% means no effect; nearly all actives have a fitted effect of over 60% in size
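Cells (2,000/well) expressing the ELG1-luciferase fusion are dosed by pin tool and kept 16 hr at 37 °C, 5% CO2. Signal comes from ONE-Glo luciferase reagent after 30 min at room temperature.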
Luc counter = counter-screen: inhibitors of Kinase-Glo firefly luciferase; Potency, µM (series often up to 38.3 µM), without a hit: at the top dose activity change, negative = inhibition, actives largely listed as inhibitors; AID 1379; 0.28% of 200,000 active; Kinase-Glo luciferase, ATP luminescence, 8 min; further: on the % scale 0 is the no-effect control and ±100 the full control effect; nearly all actives have a fitted effect of over 60% in size
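Substrate mix (final 50 mM imidazole pH 7.2, 50 mM KCl, 7 mM MgCl2, 10 uM ATP, 0.01% Tween 20, 0.05% BSA) plus pin-tool compound, then Kinase-Glo detection mix; 8 min ambient, luminescence read.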
NPC1 promoter act = activates the NPC1 promoter; Huh7 NPC1 promoter luciferase reporter, 24 h; Potency, µM (series often up to 9.22 µM), inactives show top-dose activation, usual class: activators; 2.4% of 320,000 active; AID 485313; further: % of control where 0% means no effect; nearly all actives have a fitted effect of over 60% in size
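Luminescence read-out of NPC1 promoter-driven luciferase in stably transfected Huh7 cells; compounds delivered in DMSO and left 24 h at 37C, 5% CO2, qHTS titration format.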
Rab9 prom act = activators of Rab9 promoter; 2.8% of 320,000 active; Potency, µM (doses to about 9.22 µM), inactives show at the top dose activation, negative = inhibition, actives largely listed as activators; Huh7 Rab9 promoter-luciferase reporter, luminescence, 24 h; further: % of control where 0% means no effect; nearly all actives have a fitted effect of over 60% in size
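Quantitative HTS format; Huh7 Rab9-luciferase reporter cells (1500/well) receive compound 2 h post-plating, incubate 24 h at 37 °C, then get luciferase reagent for 10 min before luminescence reading.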
* hit, by the source's call; ? = inconclusive; · = not tested or not shown; [ ] = another dose, or the depositor's remark. The call rests on the fitted dose curve; in most records, active means well fitted curve in the direction sought with a large enough effect; inconclusive means small, poorly fitted or top-dose-only effect, or another doubt; inactive means no such curve, though single readings can be large; an effect the other way counts as inactive or inconclusive. Potency means the concentration at half of the fitted maximal effect.

SMILES	SMN2 splice enh	FLuc modulator	ELG1 genotoxic	Luc counter	NPC1 promoter act	Rab9 prom act
O=C(N/N=C/C=C/c1ccccc1)c1cccs1	?	15µM*	9%	2%	?	1.8µM*
O=C1COc2ccc(C(=O)COC(=O)c3ccc(Cl)cc3[N+](=O)[O-])cc2N1	·	0%	·	·	0%	-8%
CCn1c(C)cc(/C=C2/SC(=S)NC2=O)c1C	?	4.8µM*	?	3%	?	?
CN1CCC(NC(=O)c2cnn3c2NC(=C2CC2)C=C3C(F)F)CC1	·	3%	·	·	·	·
O=C1C2C3C=CC(C4CC34)C2C(=O)N1/N=C/c1cccs1 (stereo unspecified)	-7%	17µM*	7%	-1%	12%	20%
COCCn1c(SCC(=O)Nc2ccc(C)cc2)nc2c(oc3ccccc32)c1=O	?	13%	?	3%	1%	7%
CC(=O)c1c(C)[nH]c(C(=O)CN2CCN(S(=O)(=O)c3ccccc3F)CC2)c1C	·	·	-3%	·	·	·
Cn1c(SCC(=O)NC2CC2)nnc1-c1cccs1	·	?	26%	·	4µM*	4µM*
O=c1c(=NNc2ccccc2Cl)c(=O)c2ccccc12	-15%	0.076µM*	?	6.3µM*	3.2µM*	?
CCC(C)(C)c1ccc(Oc2cccc(C(=O)O)c2)cc1	22%[9.22 µM]	?	14%	-1%[7.66 µM]	1.8µM*	?
CC(=O)N=c1sc2cc(C)ccc2n1C	-16%	?	13µM*	0%	7%	10%
COc1ccc(-c2cc(C(C)=O)c(C)n2CCC(=O)NCc2ccc(F)cc2)cc1	·	5%	·	·	·	·
Cc1ccc(Cn2cccc(NC(=O)NC3CCCCC3)c2=O)cc1	-50%	17µM*	-5%	0%	1%	-4%
Cc1cc(NC(=O)NCc2ccccc2)c(=O)n(Cc2ccc(F)cc2)c1	·	1.7µM*	3%	·	-3%	5%
Cc1cc(O)c(C2=Nc3ccccc3SC(c3ccc(Cl)cc3)C2)c(=O)o1 (stereo unspecified)	-60%	4.8µM*	7.3µM*	-5%	-3%	3%
Cc1ccc(C(=O)N/N=C\C=C\c2ccccc2[N+](=O)[O-])cn1	-7%	-6%	0%	1%	3%	7%
C/C(=N\NC(=O)c1c[nH]c2ccccc12)c1ccc(C)s1	·	?	?	·	3.2µM*	?
COC(=O)N/N=C/c1ccccc1OCc1ccccc1	10%	-2%	9%	-2%	-2%	-5%
COc1ccccc1NC(=O)CSc1cn(CC(=O)N2CCCC2)c2ccccc12	·	-9%	·	·	·	·
CC(=O)Nc1nnc(SCC(=O)NC(C)(C)C)s1	-8%	0%	-7%	-5%	17%	12%
Cc1ccc(OCCOC(=O)c2cccc(S(=O)(=O)N3CC(C)OC(C)C3)c2)cc1 (stereo unspecified)	·	5%	-2%	·	0%	-8%
O=C(COC(=O)/C=C/c1ccccc1Cl)Nc1cccnc1Cl	·	·	-1%	·	·	·
Cc1ccc(NC(=O)C(=O)c2ccc(C)cc2)cc1	·	1.9µM*	4.6µM*	·	0.63µM*	2.8µM*
CCCOc1ccc(-c2nonc2NC(=O)c2ccco2)cc1OCCC	-12%	-4%	·	·	·	·
C=CCn1c(SCc2c(C)noc2C)nc2cc(C(=O)O)ccc2c1=O	20%	8%	?	-3%	-22%	-20%
SMILES	SMN2 splice enh	FLuc modulator	ELG1 genotoxic	Luc counter	NPC1 promoter act	Rab9 prom act
CC(C)(C)c1ccc(-c2nnc(SCC(=O)NC3CC3)o2)cc1	·	4.3µM*	10%	·	?	?
Cc1cc(C)c2c(=O)c3c(oc2c1)C(=O)N(Cc1ccco1)C3c1ccccc1F (stereo unspecified)	-2%	-2%	·	·	·	·
N#Cc1nc(-c2ccccc2F)oc1NCCc1ccccc1	-4%	27µM*	6%	-2%	21%	21%
CN(C)c1ccc(NC(=O)c2ccc(Cn3cc([N+](=O)[O-])cn3)cc2)cc1	-10%	12µM*	1%	-1%	15%	29%
O=c1oc2ccccc2cc1-c1ccccc1	21%	?	?	0%	19%	?
Cc1cc2ncn(CCOc3ccccc3)c2cc1C	-2%	17µM*	?	-3%	?	3.5µM*
COc1cc2ccccc2cc1C(=O)Nc1ccccc1Cl	·	3.4µM*	?	·	?	26%
O=S(=O)(Nc1ccc2c(c1)OCCO2)c1cccc2nsnc12	-13%	24µM*	16µM*	2%	1%	1%
CCCCc1c2ccccc2nc2[nH]c3ccccc3c12	-16%	·	·	2%	·	·
Cc1ccc(NC(=O)C2CCCN(C(=O)Nc3ccc(F)cc3)C2)cc1 (stereo unspecified)	·	-3%	16%	·	0%	?
Cc1cc(N/N=C/c2ccccc2)nc(NCc2ccccc2)n1	-4%	6µM*	0%	-2%	-2%	3%
Cc1ccc(Cl)cc1N1CCN(C(=O)c2cc(S(=O)(=O)N3CCCC3)cn2C)CC1	·	-2%	·	·	·	·
O=Nc1ccc(NOC(=O)c2ccccc2)cc1	-38%	0.095µM*	-3%	10µM*	-3%	-3%
CN(C)CCNC(=O)c1ccc(-n2c(=O)c(=O)[nH]c3ccccc32)cc1	·	·	·	0%	·	·
CCc1ccccc1NC(=O)c1cnn(-c2ccccc2)c1C	·	?	-3%	·	0%	21%
CC(C)(C)c1ccc(C(=O)NCC(=O)OCC(=O)Nc2nc(-c3ccc(F)cc3)cs2)cc1	17%	13µM*	8%	0%	16%	18%
COc1cccc(CNC(=O)CCCN2C(=O)CSc3c2c(C)nn3-c2ccccc2)c1	·	-5%	·	·	·	·
CCn1nnnc1SCC(=O)c1ccc(C)cc1	3%	15µM*	?	-4%	?	?
COc1cccc(-c2ccnc3c(-c4ccccc4)c(C)nn23)c1	?	11µM*	·	·	·	·
O=C(Nc1nc2ccccc2[nH]1)c1ccccc1O	·	2.7µM*	?	·	1.8µM*	0.89µM*
COc1ccc(C(=O)c2sc(Nc3ccccc3)nc2N)cc1	·	-18%	2%	·	8%	19%
COc1ccc(OCc2cc(C(=O)N(C)C3CCOC3)no2)c(Cl)c1 (stereo unspecified)	·	?	12%	·	2%	9%
COC(=O)[C@@H]1C[C@@]2(O)[C@@H](O)[C@@H](O)[C@@H](O)C[C@H]2N1Cc1cc(F)ccc1F	-3%	·	·	-7%	·	·
CCOC(=O)Cc1csc(NC(=O)c2cccc(N3C(=O)CCC3=O)c2)n1	·	-15%	1%	·	-1%	19%
O=C(Nc1sc2c(c1C(=O)O)CCCC2)c1cccs1	?	17µM*	-8%	-2%	18%	3%
CCCOC(=O)c1ccc(NC(=O)c2ccc(Br)o2)cc1	-1%	17µM*	?	-3%	26%	27%
O=C(c1ccccc1)c1cccc(NC(=O)c2ccc(Br)o2)c1	4%	24µM*	4%	12%	3%	?
Cc1oc2ncn(C)c(=O)c2c1C(=O)NCCCN1CCCCC1C (stereo unspecified)	·	-5%	·	·	·	·
